# Compound activity as filed in PubChem BioAssay.
# Rows were chosen to be rich in hits. Some 1.8% of all compounds tested hit in one or more screens of this group.
# NPR1 activator: GC-A stimulated cGMP production enhancers – HEK293 GC-A cells, cGMP TR-FRET, EC30 ANP, primary screen; Atrial natriuretic peptide receptor 1 (Homo sapiens), P16066; 0% at EC30 ANP, 100% saturating ANP; activation, % at 10 µM; 370,000 compounds, 0.14% hits; in the data active = activation above about 40%
# Target sequence (P16066 whole entry, looked up): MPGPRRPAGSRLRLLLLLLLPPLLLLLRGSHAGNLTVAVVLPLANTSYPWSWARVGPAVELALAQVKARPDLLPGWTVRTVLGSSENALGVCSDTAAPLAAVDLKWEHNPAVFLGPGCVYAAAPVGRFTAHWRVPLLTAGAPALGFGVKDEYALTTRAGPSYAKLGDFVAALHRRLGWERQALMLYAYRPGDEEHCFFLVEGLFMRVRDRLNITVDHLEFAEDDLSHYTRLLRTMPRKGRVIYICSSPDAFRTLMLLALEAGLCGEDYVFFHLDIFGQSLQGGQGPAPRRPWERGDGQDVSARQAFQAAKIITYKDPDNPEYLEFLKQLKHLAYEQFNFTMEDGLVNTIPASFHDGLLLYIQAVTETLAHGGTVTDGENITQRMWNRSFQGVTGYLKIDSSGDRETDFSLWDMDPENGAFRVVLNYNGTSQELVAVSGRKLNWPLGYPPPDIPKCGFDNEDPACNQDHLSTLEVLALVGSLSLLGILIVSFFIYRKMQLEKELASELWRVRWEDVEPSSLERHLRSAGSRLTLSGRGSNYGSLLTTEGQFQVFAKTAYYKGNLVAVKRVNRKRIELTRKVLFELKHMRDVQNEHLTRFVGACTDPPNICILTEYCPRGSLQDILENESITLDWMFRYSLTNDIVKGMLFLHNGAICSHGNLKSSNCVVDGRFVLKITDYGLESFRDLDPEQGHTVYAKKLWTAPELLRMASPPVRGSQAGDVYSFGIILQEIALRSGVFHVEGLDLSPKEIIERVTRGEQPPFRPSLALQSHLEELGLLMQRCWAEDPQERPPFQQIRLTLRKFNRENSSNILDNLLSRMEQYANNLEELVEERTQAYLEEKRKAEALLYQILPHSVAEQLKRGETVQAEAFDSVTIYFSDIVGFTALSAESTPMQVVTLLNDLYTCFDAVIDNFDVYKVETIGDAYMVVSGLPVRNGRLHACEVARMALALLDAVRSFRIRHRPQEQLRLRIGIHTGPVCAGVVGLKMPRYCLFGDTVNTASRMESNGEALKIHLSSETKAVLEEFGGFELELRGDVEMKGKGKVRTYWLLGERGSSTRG
# Myeloid diff MLP: induction of myeloid progenitor differentiation, primary screen, cell-based, flow cytometry, MLPCN library; calls only at 10 µM; AID 624256, 2012; ER-HoxA9 myeloid progenitors, lysozyme-GFP differentiation; 360,000 compounds, 1% hits;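 active = normalized GFP-positive differentiation at or above the plate's own cutoff, the solvent-only control mean plus 3 SD; inconclusive = no clear call, values can overlap the other calls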;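 also: cells exposed to compound for four days before flow analysis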
# Granule exo inh: LAMP-1 surface exposure blockers, TALL-104 cells – cell-based, flow cytometry, MLPCN library, primary screen; TALL-104 LAMP-1 surface exposure; cells stimulated with thapsigargin and PMA; inhibition, % at 10 µM; 360,000 compounds, 0.66% hits;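 active = inhibition above about 55%, limit read from the data; inconclusive = no clear call, values can overlap the other calls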
# NPR2 activator: human GC-B receptor activators, primary screen, HEK293 GC-B cells, cGMP TR-FRET, EC30 CNP | Atrial natriuretic peptide receptor 2 (Homo sapiens), P20594 | 0% at EC30 CNP, 100% saturating CNP | activation, % at 10 µM | 370,000 compounds, 0.11% hits | AID 1920062, 2024;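 active = activation at 10 µM reaching about 35% in either raw or pattern-adjusted values, limit read from the data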
# The depositor's hits bear a star; i = inactive; ? = inconclusive; . = not tested or not shown; + = active, no number.
SMILES,NPR1 activator,Myeloid diff MLP,Granule exo inh,NPR2 activator
Cc1ccc[n+](CC(=O)c2ccc(Br)cc2)c1,3,i,-3,-3
CC(C)c1ccc(C2NC(=S)NC3=C2C(=O)CCC3)cc1 (centres undefined),50*,i,-3,1
Cc1ccc(S(=O)(=O)Nc2ccc3c(c2)C(=O)N([C@H](C)CO)C[C@H](C)[C@@H](CN(C)C(=O)Nc2ccc(C(F)(F)F)cc2)O3)cc1,0,+,7,4
COc1cc2c(C#N)c(N3CCc4ccccc4C3)nc(N)c2c(N)n1,11,+,48,10
O=[N+]([O-])c1ccc(/C=C/C2=NN(c3ccccc3)C(c3ccco3)C2)o1 (centres undefined),-10,+,4,-9
COc1ccc(CN2C(=O)CCCC2(C)c2nnnn2-c2c(C)cccc2C)cc1OC (centres undefined),-1,.,.,-1
C[C@@H]1CN([C@H](C)CO)C(=O)c2c(c3ccccc3n2C)-c2ccccc2CO[C@H]1CN(C)Cc1ccccc1,-9,i,-2,-8
Cc1noc(C)c1C(=O)N1CCC2(CC1)Oc1ccc(F)cc1C(=O)C21CC(c2ccc(Cl)cc2)=NO1 (centres undefined),-3,+,-2,3
NC(=S)N=Nc1c(O)n(CCCl)c2ccc(Cl)cc12,-27,i,57*,-19
COc1ccc(-c2csc(NC(=O)C3CSC4(C)CCC(=O)N34)n2)cc1OC (centres undefined),1,i,-8,8
N#CC(C#N)=C1C=CC=CN1/C(=C\c1ccco1)C(=O)c1ccc(-c2ccccc2)cc1,25,i,28,-2
Cc1ccc(C(=O)NC2CCCCN(Cc3cccc(Cl)c3)C2=O)c(C)c1 (centres undefined),3,.,.,-8
CCOC(=O)C1=C(C)N=c2s/c(=C\c3cccn3C)c(=O)n2C1c1cccc(OC)c1OC (centres undefined),7,+,14,-5
O=C(N/N=C/C(Br)=C/c1ccccc1)c1cnccn1,0,+,-1,-3
NS(=O)(=O)c1ccc(CNC(=O)Cc2ccsc2)cc1,1,i,1,1
Cc1cc(NS(=O)(=O)c2ccc(NC(=O)Cc3ccc(Cl)c(Cl)c3)cc2)on1,0,.,.,0
Nn1c(SCC(=O)Nc2cccc3ccccc23)nnc1-c1cc(-c2ccc(Cl)cc2)n[nH]1,-19,.,.,-22
O=C(O)CSCC(=O)Nc1ccccc1SCCS(=O)(=O)c1ccc(Cl)cc1,-1,+,2,2
COc1ccc(CN(C)C(=O)C2CCCN(c3nc4ccccc4o3)C2)cc1 (centres undefined),-1,.,.,-9
COC(=O)c1ccc(N)c(N=CC2=C(O)CC(C)(C)CC2=O)c1,9,+,-2,6
CCCCc1cn([C@@H](CCCCNC(=O)OC(C)(C)C)C(=O)N2CCN(C(=O)OC(C)(C)C)CC2)nn1,1,i,103*,-7
CCOC(=O)C1CCN(C(=O)c2cccc(C(=O)N3CCC(C(=O)OCC)CC3)c2)CC1,2,i,-2,2
CCCCn1c2nc3ccccc3nc2c2c(=O)n(CCC(C)C)cnc21,17,i,-1,9
COc1cc([C@@H]2[C@H]3CNCC=C3C(C#N)=C(N)C2(C#N)C#N)ccc1OC(C)C,2,+,9,3
COC(=O)[C@H](C(C)C)N1Cc2nnn(Cc3ccccc3)c2-c2cc(F)ccc2S1(=O)=O,-2,.,.,4
SMILES,NPR1 activator,Myeloid diff MLP,Granule exo inh,NPR2 activator
CC[C@H]1OC(=O)[C@H](C)[C@@H](O[C@H]2C[C@@](C)(OC)[C@@H](O)[C@H](C)O2)C(C)[C@@H](O[C@@H]2O[C@H](C)C[C@H](N(C)C)[C@H]2O)[C@](C)(O)C[C@@H](C)CN(C)[C@H](C)[C@@H](O)[C@]1(C)O (some centres undefined),4,.,.,-6
N#CC(C#N)=C1C=CC=CN1/C(=C\c1ccco1)C(=O)c1ccc(Cl)cc1,4,?,90*,-9
CCN(CC)S(=O)(=O)c1ccc(N2CCCCC2)c(NC(=O)/C(C#N)=C/c2ccc(OC)cc2)c1,0,+,-3,0
Cc1cn([C@H]2C[C@H](O)[C@@H](/C=C/C(=O)NCc3ccco3)O2)c(=O)[nH]c1=O,-1,+,-1,7
CCOC(=O)C1CCCN(S(=O)(=O)c2ccc3c(c2)N(C)C(=O)CC(=O)N3C)C1 (centres undefined),0,+,2,8
O=C1NN(c2ccccc2)C(=O)/C1=C\c1cccc(OC(=O)c2cccs2)c1,41*,i,25,12
COc1cccc(-c2cc3nc(NCc4cccnc4)n(C)c(=O)c3s2)c1,11,i,13,9
Cc1cc(C)n(CC(C)NCc2cn[nH]c2-c2cccc3ccccc23)n1 (centres undefined),-21,i,-8,-4
CC(=O)CCc1ccc(Oc2nc(-c3cccnc3)nc3ccccc23)cc1,2,i,-5,1
COc1cc(/C=C2\C(=O)N(CCC#N)N=C2C)ccc1OCC(=O)Nc1ccccc1,53*,i,-3,47*
CC1=C(C(=O)N2CCOCC2)C(c2ccc(C)cc2)NC(=S)N1 (centres undefined),59*,i,1,65*
O=[N+]([O-])c1ccc(Sc2nc3ccccc3o2)c([N+](=O)[O-])c1,15,i,22,5
CC1=CC2=C(C=O)C(=O)C(C)(O)C(O)C2=CO1 (centres undefined),2,i,-3,2
C[C@@H](N)P(=O)(O)C[C@H](Cc1ccccc1)C(=O)O,0,.,.,4
CCCCCCCCSc1nnc(-c2ccc(OC)cc2)o1,4,i,-1,0
CC(=O)N1CCN(CC(=O)Nc2ccccc2Sc2ccc(Cl)cc2)CC1,-9,i,-11,-9
Cn1c(O)c(/C=N/NC(=O)c2cc3ccccc3cc2O)c2ccccc21,3,i,83*,-4
O=C(Nc1nc2c(Cl)cccc2s1)C1CC1,37,i,-3,-1
C=CCNC(=O)/C(C#N)=C/c1c(C)nn(-c2ccc(Cl)cc2)c1Cl,46*,i,-3,4
N#Cc1c(SCc2ccccc2)nc(N2CCOCC2)c2c1CCCC2,35,i,1,37*
Cc1ccc2c(c1)NC(=O)C(CC(=O)NCCCN1CCN(c3cc(Cl)ccc3C)CC1)O2 (centres undefined),-25,+,15,-17
